# Laboratory results taken from PubChem BioAssay (NCI).
# About 83,000 compounds went through this panel and 20% of them were active in at least one assay; those are over-represented in the sample as a whole.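 How to read the values: 0–100, growth inhibition (40 = 60% inhibited); 0, no net growth; -100 to 0, cell death (-40 = 40% of starting cells died; -100 = all dead).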 Unmarked numbers belong to inactive results. Active and inactive are the calls of the source. Rule for the calls: active = growth percent below 10; inactive = the rest.
# Tests used:
# Test in all cases: NCI-60 one-dose screen, 48 h (100 = growth as untreated, 0 = no growth, -100 = all killed)
# Details in all cases: 10 µM unless noted
# [1] = tested on: SR leukemia
# [2] = tested on: RPMI-8226 leukemia
# [3] = tested on: OVCAR-8 ovarian
# [4] = tested on: OVCAR-5 ovarian
# [5] = tested on: OVCAR-4 ovarian
# [6] = tested on: SK-OV-3 ovarian
# [7] = tested on: IGROV1 ovarian
# [8] = tested on: OVCAR-3 ovarian
# [9] = tested on: HS 578T breast
# [10] = tested on: NCI/ADR-RES ovarian
# [11] = tested on: T-47D breast
# [12] = tested on: BT-549 breast
# [13] = tested on: MDA-MB-435 melanoma
# [14] = tested on: SW-620 colon
# [15] = tested on: MCF7 breast
# [16] = tested on: HCT-116 colon
# [17] = tested on: HCC-2998 colon
# [18] = tested on: KM12 colon
Compound,growth [1],growth [2],growth [3],growth [4],growth [5],growth [6],growth [7],growth [8],growth [9],growth [10],growth [11],growth [12],growth [13],growth [14],growth [15],growth [16],growth [17],growth [18]
Cc1ccc(C)c2c1sc1nc(N3CCOCC3)c(C#N)c(=O)n12,63.5%,76.5%,110%,95.8%,76.8%,99.4%,55.9%,89.9%,76.4%,92.2%,73.4%,90.9%,118%,105%,51.5%,88.6%,109%,63.1%
CC(C)c1ccc2c(c1)CC[C@H]1[C@](C)(C(=O)OCC#CCN3CCCC3)CCC[C@]21C,52.5%,47.5%,89%,85.8%,64.4%,88.4%,90.5%,77.6%,87.6%,82.2%,63.4%,93.4%,82.9%,84.6%,73.9%,48.5%,86.9%,81.4%
COc1ccc(OC)c(Nc2nnc(-c3cc(OC)c(OC)c(OC)c3)o2)c1,89.6%,95.2%,104%,105%,99.3%,104%,98.5%,112%,107%,94.4%,82.2%,88.8%,102%,108%,105%,103%,103%,94.6%
COc1cc(C=Nc2oc(-c3ccccc3)c(-c3ccccc3)c2C#N)cc(CN2CCCC2)c1O,80.9%,100%,107%,102%,95.5%,111%,92%,105%,90.2%,104%,85.7%,109%,104%,95.9%,96.4%,95.4%,111%,102%
N#Cc1c(-c2ccccc2)cc(-c2ccccc2)n(CCCCC(=O)NO)c1=O,7.41% (active),0.83% (active),15.6%,13.6%,34%,42.1%,20%,20.5%,27.4%,-16.2% (active),9.65% (active),52.8%,-13.7% (active),11.5%,20.5%,5.09% (active),29.3%,22.9%
CCOC(=O)c1[nH]cc2c1CCc1sc(Nc3ccccn3)nc1-2,56.8%,45%,83.1%,109%,72.7%,100%,97.6%,82.2%,95.6%,72.5%,55.4%,79.4%,86.2%,103%,57.1%,75.7%,94.6%,64.3%
O=c1oc2c(cc1-c1ccccc1)c(=O)[nH]c1ccccc12,108%,101%,95.7%,103%,99.6%,105%,103%,112%,98.1%,102%,95.4%,97.5%,97.7%,105%,87.3%,97.1%,105%,101%
COc1cc2c(c(OC)c1OC)CCC(c1cccc(C(=O)Nc3ccc(Br)cc3)c1)O2 (stereo not given),27.7%,40.5%,71.8%,68.4%,63.8%,72.7%,61.2%,78.8%,78.5%,63.9%,28.9%,69%,81.9%,88.7%,67.1%,60.6%,71.5%,65.2%
Cc1ccc2c(c1)=C/C(=C\c1cc(-c3ccccc3)[nH]c1O)C(=O)N=2,14.1%,33.8%,50.6%,78.9%,59.7%,65.7%,40.7%,16.1%,41.9%,43.7%,40.2%,29.9%,-1.51% (active),32.8%,21.5%,17.6%,,28.3%
ClC(Cl)c1nc(-c2ccccc2)n2nc(-c3ccccc3)cc2n1,7.56% (active),0.699% (active),16.5%,0.621% (active),-10.8% (active),9.58% (active),52.7%,-28.3% (active),-27.3% (active),6.09% (active),28.5%,77.2%,12%,-35.3% (active),3.37% (active),4.82% (active),-82.1% (active),-32% (active)
CCCOC(=O)Nc1nc2ccc(SCC)cc2s1,25.9%,85.1%,94.7%,102%,94.2%,95.8%,89.5%,76.9%,93.4%,50.5%,84.8%,85.5%,3.85% (active),52.5%,43.7%,62.8%,,58.6%
O=C(Cc1ccc(/C=C/C(=O)c2ncc[nH]2)cc1)Nc1cc(F)c(F)c(F)c1,14.9%,0.541% (active),41.7%,80.7%,72.7%,103%,55.8%,3.93% (active),37%,66.5%,49.9%,66.7%,51.2%,13.1%,10.4%,15.8%,,24.7%
CCCCCCCCCCCCCCCCCCOc1ccccc1CC(=O)NCC[N+](C)(C)C,21.3%,17.9%,41.7%,14.6%,46.7%,84.9%,-49.7% (active),35%,61.8%,99.3%,73.2%,57.6%,73.1%,45.1%,57.6%,45.2%,,-27% (active)
c1csc(-c2cn3nc(-c4c[nH]c5ccccc45)sc3n2)c1,14.5%,17.1%,29.2%,37.1%,45%,26.4%,30.6%,-7.97% (active),29.1%,12%,23.9%,38%,-38.4% (active),22.5%,13%,14.7%,52.4%,23.8%
COCCn1cc(-c2csc(-c3c[nH]c4ccc(F)cc34)n2)c2cccnc21,9.53% (active),21.4%,34%,60.9%,37.6%,49.7%,42%,15.2%,52.2%,7.39% (active),2.36% (active),7.07% (active),5.02% (active),18.8%,11.8%,22.2%,,8.29% (active)
COc1ccc(C/C(C)=C(\c2ccc(Cl)cc2)c2ccc(OCCN3CCCC3)cc2)cc1,-14.2% (active),13.9%,91.1%,68.9%,97.7%,101%,69%,93.1%,70.4%,87.8%,56.6%,85.5%,89.4%,75.2%,35.7%,78.9%,75.6%,72.1%
C#CCOc1cccc(Nc2ncnc3c2ncn3C2CCN(C(=O)CCl)C2)c1 (stereo not given),-23.8% (active),-49.8% (active),5.81% (active),-88.4% (active),-51.7% (active),48.4%,-58.3% (active),-90.9% (active),14%,15.7%,-45.2% (active),-62.5% (active),-23.8% (active),-64.2% (active),-50.9% (active),1.32% (active),,23.7%
